# Assay results published in a collection of fitness landscapes (doi:10.1016/j.celrep.2020.107928).
# Over roughly 81,000 sequences, “one-hybrid fitness for binding NBS DNA” has its median near -0.1; the highest 2% begin near 0.36. Shown is part of a subset that was picked to be rich in the highest values.
# B1: Caulobacter ParB omega fusion; a variant is named by its letters at X, in order, B8GW30 (parent)
# chain: MESVVVGEPGMSEGRRGLGRGLSALLGEVDAAPAQAPGEQLGGSREAPIEILQRNPDQPRRTFREEDLEDLSNSIREKGVLQPILVRPSPDTAGEYQIVAGERAWRAAQRAGLKTVPIMVRELDDLAVLEIGIIENVQRADLNVLEEALSYKVLMEKFERTQENIAQTIGKSXSHVANXMRLLXLPDEVQSYLVSGELTAXHARAIAAAADPVALAKQIIEGGLSVRETEALARKAPNLSAGKSKGGRPPRVKDTDTQALESDLSSVLGLDVSIDHRGSTGTLTITYATLEQLDDLCNRLTRGI
# Variants of: B1
# Experiment: one-hybrid fitness for binding NBS DNA (the Noc-binding site; scaled: cognate 1, non-cognate 0); higher = stronger binding
# Settings: with NBS DNA site
# Procedure, shortened: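 The reporter was HIS3, with the binding site 19 bp from the promoter, in E. coli USO used for bacterial one-hybrid selection of Caulobacter ParB libraries with four specificity codons randomised. Growth was on M9 lacking histidine, with 0.1 mM IPTG and 5 mM 3-AT, for 48 hours at 37°C. Illumina sequencing covered plasmids before and after selection; three replicate libraries were pooled and variants with under 10 reads dropped. A fitness score is the log change in variant-to-wild-type read ratio, rescaled to the cognate and non-cognate references.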
row,Variant,one-hybrid fitness for binding NBS DNA
1,SHTT,≤ 0.2
2,VASP,≤ 0.2
3,SECF,≤ 0.2
4,NISL,≤ 0.2
5,QYVC,≤ 0.2
6,QYRC,0.38
7,QYDC,≤ 0.2
8,QYKC,0.371
9,QYNC,≤ 0.2
10,QYYC,≤ 0.2
11,MESV,≤ 0.2
12,SGNS,≤ 0.2
13,GITD,≤ 0.2
14,RVSA,≤ 0.2
15,RLGT,0.389
16,RLLT,0.337
17,RLYT,0.391
18,RLPT,≤ 0.2
19,RMCF,≤ 0.2
20,RLGM,≤ 0.2
21,RLCT,0.396
22,RLCP,≤ 0.2
23,RLGC,≤ 0.2
24,RLCH,≤ 0.2

row,Variant,one-hybrid fitness for binding NBS DNA
1,RMCL,≤ 0.2
2,RMCT,0.366
3,APPM,≤ 0.2
4,YKNV,≤ 0.2
5,MWIF,≤ 0.2
6,QMEK,≤ 0.2
7,LNIR,≤ 0.2
8,FVCG,≤ 0.2
9,LKHR,≤ 0.2
10,RLHY,≤ 0.2
11,RTCK,≤ 0.2
12,RLRT,0.657
13,RLHT,0.437
14,RLSH,≤ 0.2
15,RLST,0.46
16,RTCT,0.531
17,RLSP,≤ 0.2
18,RLWT,0.23
19,RTCC,≤ 0.2
20,RLHN,≤ 0.2
21,RLIT,0.23
22,FWLT,≤ 0.2
23,PFLT,≤ 0.2
24,THKK,≤ 0.2

row,Variant,one-hybrid fitness for binding NBS DNA
1,QSNE,≤ 0.2
2,SMHG,≤ 0.2
3,TFYD,≤ 0.2
4,RLKP,≤ 0.2
5,RLQD,≤ 0.2
6,RPCT,≤ 0.2
7,RLDT,≤ 0.2
8,RLQT,0.462
9,RSCT,0.281
10,RLNH,0.201
11,RCCT,0.39
12,RLKT,0.644
13,RLNT,0.528
14,RLVT,0.236
15,RLQN,≤ 0.2
16,KERP,≤ 0.2
17,SPFL,≤ 0.2
18,PQIR,≤ 0.2
19,QSHW,≤ 0.2
20,AERM,≤ 0.2
21,QSMH,≤ 0.2
22,EMMN,≤ 0.2
23,QTMR,0.656
24,QSMN,≤ 0.2

row,Variant,one-hybrid fitness for binding NBS DNA
1,EMMK,0.405
2,QTMY,0.232
3,EMMS,≤ 0.2
4,QAMR,0.45
5,QSMR,0.456
6,QTMC,≤ 0.2
7,QAMN,≤ 0.2
8,QAMH,0.219
9,LIRV,≤ 0.2
10,RMDQ,≤ 0.2
11,VSTS,≤ 0.2
12,CNRT,≤ 0.2
13,IWRR,≤ 0.2
14,PMRP,≤ 0.2
15,TVTG,≤ 0.2
16,HFAM,≤ 0.2
17,DPVR,≤ 0.2
18,CHNI,≤ 0.2
19,QCMR,0.589
20,QPMR,≤ 0.2
21,QRMM,0.334
22,QMMR,0.523
23,QIMR,0.348
24,QMML,≤ 0.2

row,Variant,one-hybrid fitness for binding NBS DNA
1,QRMR,0.971
2,QMMD,≤ 0.2
3,QKMK,≤ 0.2
4,QKMC,≤ 0.2
5,QRMF,0.25
6,QKMR,0.51
7,TRYK,≤ 0.2
8,DMET,≤ 0.2
9,PFSA,≤ 0.2
10,KETI,≤ 0.2
11,TMKT,≤ 0.2
12,FTAV,≤ 0.2
13,TYAQ,≤ 0.2
14,DFDS,≤ 0.2
15,QLMP,≤ 0.2
16,QLMD,≤ 0.2
17,QLMR,0.437
18,QHMD,≤ 0.2
19,QHMR,0.512
20,QHMH,≤ 0.2
21,PNHV,≤ 0.2
22,LLMW,≤ 0.2
23,LSGP,≤ 0.2
24,QVTD,≤ 0.2

row,Variant,one-hybrid fitness for binding NBS DNA
1,QITH,≤ 0.2
2,QVTS,0.257
3,QATR,0.507
4,QVTR,0.38
5,QMTR,0.568
6,QMTP,≤ 0.2
7,QMTN,≤ 0.2
8,QITP,≤ 0.2
9,QITR,0.417
10,QATN,≤ 0.2
11,QATP,≤ 0.2
12,AEVC,≤ 0.2
13,LDTD,≤ 0.2
14,DQQR,≤ 0.2
15,PSGT,≤ 0.2
16,DSIE,≤ 0.2
17,WSFT,≤ 0.2
18,GPRS,≤ 0.2
19,PFKM,≤ 0.2
20,QQPY,≤ 0.2
21,QKTH,0.241
22,QHTR,0.527
23,QKTR,0.646
24,QTTF,≤ 0.2

row,Variant,one-hybrid fitness for binding NBS DNA
1,QHTH,≤ 0.2
2,QSTR,0.531
3,QHTD,≤ 0.2
4,QKTK,≤ 0.2
5,QSTD,≤ 0.2
6,QTTR,0.794
7,QTTQ,0.242
8,QSTP,≤ 0.2
9,HRSV,≤ 0.2
10,ENSS,≤ 0.2
11,DMPS,≤ 0.2
12,GDPL,≤ 0.2
13,ACNS,≤ 0.2
14,TMDS,≤ 0.2
15,PAFY,≤ 0.2
16,QPEV,≤ 0.2
17,IHVS,≤ 0.2
18,GGTE,≤ 0.2
19,HVRY,≤ 0.2
20,NRTR,≤ 0.2
21,QNTR,0.223
22,QLTR,0.487
23,QCTR,0.637
24,DRTR,≤ 0.2

row,Variant,one-hybrid fitness for binding NBS DNA
1,QLTN,≤ 0.2
2,QLTD,≤ 0.2
3,QPTR,≤ 0.2
4,QRTR,1.01
5,PNSR,≤ 0.2
6,QDFN,≤ 0.2
7,VVTR,≤ 0.2
8,ASAC,≤ 0.2
9,AKMS,≤ 0.2
10,VYSF,≤ 0.2
11,GLYG,≤ 0.2
12,HCDP,≤ 0.2
13,RLYR,0.385
14,RLSR,0.43
15,RLSK,≤ 0.2
16,RLNN,≤ 0.2
17,RLNR,0.526
18,RLWR,0.248
19,RLDR,≤ 0.2
20,RLPR,≤ 0.2
21,RLGN,≤ 0.2
22,RLGH,≤ 0.2
23,RLGR,0.443
24,RLSC,≤ 0.2

row,Variant,one-hybrid fitness for binding NBS DNA
1,PRNP,≤ 0.2
2,HRFS,≤ 0.2
3,YKLT,≤ 0.2
4,CNVC,≤ 0.2
5,CNLW,≤ 0.2
6,RLRR,0.673
7,RLQR,0.43
8,RLHM,≤ 0.2
9,RLHD,≤ 0.2
10,RLCN,≤ 0.2
11,RLIR,0.21
12,RLQY,≤ 0.2
13,RLHR,0.491
14,RLCR,0.412
15,RLCS,0.334
16,RLLR,0.32
17,RLQQ,≤ 0.2
18,HQQG,≤ 0.2
19,GCLR,≤ 0.2
20,YYLT,≤ 0.2
21,TQHV,≤ 0.2
22,RMVQ,≤ 0.2
23,WTKW,≤ 0.2
24,SRPI,≤ 0.2

row,Variant,one-hybrid fitness for binding NBS DNA
1,QSRF,0.265
2,QTDF,≤ 0.2
3,QRRF,0.418
4,QRDF,≤ 0.2
5,QTYF,≤ 0.2
6,QCRF,0.423
7,QTRF,0.446
8,QPRF,≤ 0.2
9,QRYF,0.227
10,NNNK,≤ 0.2
11,WGNT,≤ 0.2
12,AIMG,≤ 0.2
13,NWSC,≤ 0.2
14,HMTV,≤ 0.2
15,SYSV,≤ 0.2
16,RCNA,0.298
17,RCDA,≤ 0.2
18,RRDA,0.463
19,RRNA,0.679
20,RSDA,≤ 0.2
21,RPNA,≤ 0.2
22,VHDS,≤ 0.2
23,RQYA,≤ 0.2
24,PMCY,≤ 0.2

row,Variant,one-hybrid fitness for binding NBS DNA
1,RSCR,0.38
2,RHCR,0.37
3,RSCN,≤ 0.2
4,RICN,≤ 0.2
5,RICH,≤ 0.2
6,RICR,0.369
7,RPCR,≤ 0.2
8,RSCH,≤ 0.2
9,RHCH,≤ 0.2
10,RFCR,≤ 0.2
11,RCCR,0.45
12,RHCP,≤ 0.2
13,TYVA,≤ 0.2
14,SMNL,≤ 0.2
15,VKSS,≤ 0.2
16,NEES,≤ 0.2
17,WCYR,≤ 0.2
18,AMGT,≤ 0.2
19,RKCD,≤ 0.2
20,RKCR,0.552
21,RKCH,≤ 0.2
22,SQRN,≤ 0.2
23,VTPF,≤ 0.2
24,LTHI,≤ 0.2

row,Variant,one-hybrid fitness for binding NBS DNA
1,PWLV,≤ 0.2
2,QQVG,≤ 0.2
3,QQYC,≤ 0.2
4,QQDY,≤ 0.2
5,QQVC,≤ 0.2
6,QQVY,≤ 0.2
7,QQKC,0.449
8,QQNC,0.265
9,QQFG,≤ 0.2
10,QQKG,0.437
11,QQRC,0.455
12,QQFC,≤ 0.2
13,QQKY,0.63
14,RRWI,0.2
15,GLIT,≤ 0.2
16,LTTA,≤ 0.2
17,AREP,≤ 0.2
18,GRTD,≤ 0.2
19,PMHT,≤ 0.2
20,PPTR,≤ 0.2
21,KSNL,≤ 0.2
22,THKH,≤ 0.2
23,WPSG,≤ 0.2
24,GFYT,≤ 0.2

row,Variant,one-hybrid fitness for binding NBS DNA
1,QQFY,≤ 0.2
2,QQFM,≤ 0.2
3,NQKS,≤ 0.2
4,QQKN,0.464
5,QQRY,0.597
6,QQVS,0.33
7,QQYY,≤ 0.2
8,QQRM,0.459
9,QQKS,0.714
10,QQYM,≤ 0.2
11,TWEG,≤ 0.2
12,PTGW,≤ 0.2
13,RYQK,≤ 0.2
14,KVTF,≤ 0.2
15,WKWG,≤ 0.2
16,DWIC,≤ 0.2
17,LTTQ,≤ 0.2
18,SPPV,≤ 0.2
